Experiment [1] addresses NAD(+) hydrolase SARM1 (Homo sapiens) (UniProt Q6SZW1). Briefly: blocking NAD cleavage by SARM1 SAM-TIR – cell lysate, NAD-Glo luminescence (AID 1508614;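 active means compound whose remaining NAD level is above about 45 nM, limit read from the data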;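 further: higher remaining NAD means stronger inhibition of SARM1 NADase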). The settings on record: SAM-TIR HEK293T lysate NADase, at 1 µM, active compounds read high.
In experiment [2] the target is Mitogen-activated protein kinase 7 (Homo sapiens) (UniProt Q13164). The experiment is described as follows: Gal4-ERK5 driven luciferase induction – cell-based, HTS, primary screen (AID 1508626).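 Further: luciferase driven by Gal4-ERK5 fusion binding five Gal4 sites before minimal TATA.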 The settings on record: HeLa Gal4-ERK5 transactivation, 18 h, at 5 µM, active compounds read high.

The record followed here is PubChem BioAssay.

Unmarked numbers belong to inactive results. Calls of active or inactive are those of the source.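 How the source made its calls, unless noted: active means luciferase signal above three times the same-plate solvent-only control wells; inactive means the rest.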

Sequence of NAD(+) hydrolase SARM1 (Homo sapiens) (Q6SZW1 whole entry, looked up, the tested form may be a part): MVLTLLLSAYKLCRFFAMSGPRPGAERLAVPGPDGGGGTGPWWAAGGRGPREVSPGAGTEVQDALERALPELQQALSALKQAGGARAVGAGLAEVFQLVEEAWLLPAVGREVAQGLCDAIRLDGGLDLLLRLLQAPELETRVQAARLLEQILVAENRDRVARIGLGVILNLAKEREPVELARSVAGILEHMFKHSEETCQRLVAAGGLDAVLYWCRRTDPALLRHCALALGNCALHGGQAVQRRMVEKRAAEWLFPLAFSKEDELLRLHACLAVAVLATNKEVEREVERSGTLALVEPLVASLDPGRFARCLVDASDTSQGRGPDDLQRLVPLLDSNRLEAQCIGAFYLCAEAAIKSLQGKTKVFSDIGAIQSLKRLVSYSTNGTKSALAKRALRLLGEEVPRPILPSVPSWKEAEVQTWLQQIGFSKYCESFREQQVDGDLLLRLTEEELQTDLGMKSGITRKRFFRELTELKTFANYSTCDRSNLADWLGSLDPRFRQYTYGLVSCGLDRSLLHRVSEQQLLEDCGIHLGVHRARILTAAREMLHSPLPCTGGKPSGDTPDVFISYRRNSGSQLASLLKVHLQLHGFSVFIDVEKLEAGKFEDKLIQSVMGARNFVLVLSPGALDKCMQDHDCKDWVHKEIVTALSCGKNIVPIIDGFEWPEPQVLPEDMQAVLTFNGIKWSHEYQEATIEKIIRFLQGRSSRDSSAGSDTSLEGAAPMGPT
Sequence of Mitogen-activated protein kinase 7 (Homo sapiens) (Q13164 whole entry, looked up, the tested form may be a part): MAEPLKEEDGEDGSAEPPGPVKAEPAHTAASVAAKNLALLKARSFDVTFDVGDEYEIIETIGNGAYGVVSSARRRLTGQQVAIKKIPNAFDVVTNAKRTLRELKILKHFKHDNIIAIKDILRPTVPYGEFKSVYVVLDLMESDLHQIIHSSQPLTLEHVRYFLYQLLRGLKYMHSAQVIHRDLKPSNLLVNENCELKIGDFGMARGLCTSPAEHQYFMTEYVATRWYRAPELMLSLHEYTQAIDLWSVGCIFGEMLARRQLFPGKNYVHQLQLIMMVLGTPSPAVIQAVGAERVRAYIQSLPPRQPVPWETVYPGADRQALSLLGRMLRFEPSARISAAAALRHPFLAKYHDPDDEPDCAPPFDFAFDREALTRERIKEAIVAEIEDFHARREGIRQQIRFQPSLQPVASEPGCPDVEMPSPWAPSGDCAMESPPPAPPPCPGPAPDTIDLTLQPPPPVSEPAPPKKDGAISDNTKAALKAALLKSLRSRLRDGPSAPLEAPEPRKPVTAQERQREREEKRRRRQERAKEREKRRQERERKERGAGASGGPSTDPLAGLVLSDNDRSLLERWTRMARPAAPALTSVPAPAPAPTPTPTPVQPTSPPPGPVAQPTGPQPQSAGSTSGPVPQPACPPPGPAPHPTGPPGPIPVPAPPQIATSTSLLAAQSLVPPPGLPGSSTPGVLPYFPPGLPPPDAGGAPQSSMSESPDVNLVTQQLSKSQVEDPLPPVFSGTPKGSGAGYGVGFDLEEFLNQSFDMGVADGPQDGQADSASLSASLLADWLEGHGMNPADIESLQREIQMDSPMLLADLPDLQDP

For the compound `Nc1ccc(S(N)(=O)=O)cc1`, the remaining NAD in experiment [1] is 10 nM. Also, the luciferase signal in experiment [2] was 164 AU.

With `O=C(O)c1ccccc1C(=O)Nc1ccc(S(=O)(=O)Nc2nccs2)cc1`, the remaining NAD in experiment [1] is 10 nM. Moreover, the luciferase signal in experiment [2] was 92 AU.

Turning to `O=C1c2ccccc2C(=O)C1c1ccccc1`, in experiment [1], the remaining NAD was 10 nM. In addition, the luciferase signal in experiment [2] is 52 AU.

Take `O=C1O[C@H](CO)[C@@H](O)[C@H](O)[C@H]1O`: the remaining NAD in experiment [1] is 10 nM. Also, in experiment [2], the luciferase signal is 16 AU.

With `CCN(CC)Cc1cc(Nc2ccnc3cc(Cl)ccc23)ccc1O`, in experiment [1], the remaining NAD was 10 nM. The luciferase signal in experiment [2] is 60 AU.

`CC[C@]12CCCN3CCc4c(n(c5ccccc45)[C@@](O)(C(=O)OC)C1)[C@@H]32`: the remaining NAD in experiment [1] is 10 nM. In experiment [2], the luciferase signal is 112 AU.

For the compound `O=C(O)CCNC(=O)c1ccccc1`, the remaining NAD in experiment [1] was 10 nM. The luciferase signal in experiment [2] is 20 AU.

`NC(=O)c1ccc([N+](=O)[O-])cc1Cl`: the remaining NAD in experiment [1] is 10 nM. In addition, the luciferase signal in experiment [2] is 180 AU.

On to `CCCCC1C(=O)N(c2ccccc2)N(c2ccc(O)cc2)C1=O` (stereo not given), for which the remaining NAD in experiment [1] was 10 nM. Also, the luciferase signal in experiment [2] was 144 AU.

As to `O=C(O)CCC(=O)Nc1ccc(S(=O)(=O)Nc2nccs2)cc1`, in experiment [1], the remaining NAD is 10 nM. In addition, the luciferase signal in experiment [2] was 28 AU.

As to `O=C1c2cccc(O)c2C(=O)c2c(O)cccc21`, the remaining NAD in experiment [1] was 10 nM. The luciferase signal in experiment [2] is 176 AU.

Turning to `COc1ccc(C(=O)c2ccccc2O)c(O)c1`, in experiment [1], the remaining NAD is 10 nM. The luciferase signal in experiment [2] is 92 AU.

As for `O=c1ccc2ccccc2o1`, the remaining NAD in experiment [1] is 10 nM. Also, the luciferase signal in experiment [2] is 48 AU.

On to `CC(=O)O[C@]1(C(C)=O)CC[C@H]2[C@@H]3C=C(Cl)C4=CC(=O)CC[C@]4(C)[C@H]3CC[C@@]21C`, for which the remaining NAD in experiment [1] is 10 nM. For the same compound, in experiment [2], the luciferase signal was 76 AU.

On to `CN(C)CCOC(=O)C(c1ccccc1)C1(O)CCCC1` (stereo not given), for which the remaining NAD in experiment [1] was 10 nM. In addition, the luciferase signal in experiment [2] is 104 AU.

As to `CCOC(=O)NNc1nncc2ccccc12`, the remaining NAD in experiment [1] was 10 nM. In addition, in experiment [2], the luciferase signal is 36 AU.

For `COc1cnc(NS(=O)(=O)c2ccc(N)cc2)nc1`, the remaining NAD in experiment [1] was 10 nM. Further, the luciferase signal in experiment [2] was 40 AU.

As for `C[C@@H]1C[C@H]2[C@@H]3C[C@H](F)C4=CC(=O)C=C[C@]4(C)[C@@]3(F)[C@@H](O)C[C@]2(C)[C@@]1(O)C(=O)CO`, the remaining NAD in experiment [1] was 10 nM. Also, in experiment [2], the luciferase signal was 116 AU.

As to `Cc1onc(-c2ccccc2Cl)c1C(=O)N[C@@H]1C(=O)N2[C@@H]1SC(C)(C)[C@@H]2C(=O)O`, the remaining NAD in experiment [1] was 10 nM. Further, the luciferase signal in experiment [2] is 24 AU.

Regarding `O=c1[nH]cnc2c1ncn2[C@@H]1O[C@H](CO)[C@@H](O)[C@H]1O`, the remaining NAD in experiment [1] was 10 nM. Moreover, the luciferase signal in experiment [2] is 44 AU.

As for `Cc1ccc(C(=O)C(C)CN2CCCCC2)cc1` (stereo not given), in experiment [1], the remaining NAD is 10 nM. For the same compound, in experiment [2], the luciferase signal was 40 AU.

With `Nc1ccc(S(=O)(=O)Nc2ccc(Cl)nn2)cc1`, the remaining NAD in experiment [1] was 10 nM. The luciferase signal in experiment [2] was 168 AU.

For the compound `O=C(O)c1ccc(S(=O)(=O)N(Cl)Cl)cc1`, the remaining NAD in experiment [1] was 10 nM. Moreover, the luciferase signal in experiment [2] is 48 AU.

As for `CCN(CCCc1ccccc1)CCCc1ccccc1`, the remaining NAD in experiment [1] was 10 nM. Also, in experiment [2], the luciferase signal was 48 AU.

Regarding `Nc1ccc(S(=O)(=O)Nc2nccs2)cc1`, in experiment [1], the remaining NAD was 10 nM. Also, the luciferase signal in experiment [2] was 84 AU.

Turning to `Cc1cc2nc3c(=O)[nH]c(=O)nc-3n(C[C@H](O)[C@H](O)[C@H](O)CO)c2cc1C`, the remaining NAD in experiment [1] was 10 nM. Also, the luciferase signal in experiment [2] is 80 AU.

`CC(=O)[C@@]1(O)CC[C@H]2[C@@H]3C[C@H](C)C4=CC(=O)C=C[C@]4(C)[C@@]3(F)[C@@H](O)C[C@@]21C`: the remaining NAD in experiment [1] is 10 nM. Further, the luciferase signal in experiment [2] was 76 AU.

Turning to `CC1=C(C(=O)O)N2C(=O)[C@@H](NC(=O)[C@H](N)C3=CCC=CC3)[C@H]2SC1`, the remaining NAD in experiment [1] was 10 nM. Also, the luciferase signal in experiment [2] is 48 AU.

`Nc1nccs1`: in experiment [1], the remaining NAD was 10 nM. In experiment [2], the luciferase signal is 40 AU.

Take `CC1=CC(=O)c2ccccc2C1=O`: in experiment [1], the remaining NAD was 10 nM. Further, in experiment [2], the luciferase signal was 128 AU.

On to `Cc1cccc(N(C)C(=S)Oc2ccc3ccccc3c2)c1`, for which the remaining NAD in experiment [1] is 10 nM. Also, the luciferase signal in experiment [2] was 112 AU.

On to `COc1ccc(CCN(C)CCCC(C#N)(c2ccc(OC)c(OC)c2)C(C)C)cc1OC` (stereo not given), for which the remaining NAD in experiment [1] is 10 nM. The luciferase signal in experiment [2] was 96 AU.

With `Cc1cc(C)cc(OCC2CNC(=O)O2)c1` (stereo not given), the remaining NAD in experiment [1] is 10 nM. In addition, the luciferase signal in experiment [2] was 72 AU.

For the compound `CC1CCC(NC(=O)N(CCCl)N=O)CC1` (stereo not given), in experiment [1], the remaining NAD is 10 nM. In addition, the luciferase signal in experiment [2] is 44 AU.

In the case of `Cc1cccc(C(=O)O)c1O`, the remaining NAD in experiment [1] was 10 nM. In experiment [2], the luciferase signal is 68 AU.

On to `Cc1cc(O)cc(C)c1Cl`, for which the remaining NAD in experiment [1] is 10 nM. The luciferase signal in experiment [2] was 32 AU.

Turning to `OC(CCN1CCCCC1)(c1ccccc1)c1ccccc1`, in experiment [1], the remaining NAD is 10 nM. For the same compound, the luciferase signal in experiment [2] is 36 AU.

As for `Nc1ncnc2c1ncn2[C@@H]1O[C@H](COP(=O)(O)O)[C@@H](O)[C@H]1O`, in experiment [1], the remaining NAD was 10 nM. Also, the luciferase signal in experiment [2] was 292 AU (active).

Turning to `CC1(C)S[C@@H]2[C@H](NC(=O)C(C(=O)O)c3ccccc3)C(=O)N2[C@H]1C(=O)O` (stereo not given in full), in experiment [1], the remaining NAD was 10 nM. Moreover, the luciferase signal in experiment [2] was 84 AU.

Consider `O=C(CCCCC(=O)Nc1c(I)cc(I)c(C(=O)O)c1I)Nc1c(I)cc(I)c(C(=O)O)c1I`, for which the remaining NAD in experiment [1] was 10 nM. For the same compound, the luciferase signal in experiment [2] was 44 AU.

As for `Cc1cc2cc3c(C)cc(=O)oc3c(C)c2o1`, the remaining NAD in experiment [1] is 10 nM. Further, the luciferase signal in experiment [2] is 104 AU.

For the compound `NS(=O)(=O)c1cc2c(cc1Cl)NC(CSCc1ccccc1)=NS2(=O)=O`, in experiment [1], the remaining NAD was 10 nM. In experiment [2], the luciferase signal was 88 AU.

On to `CCC(=O)O[C@H]1[C@H](O[C@@H]2[C@@H](C)[C@H](O[C@H]3C[C@@](C)(OC)[C@@H](O)[C@H](C)O3)[C@@H](C)C(=O)O[C@H](CC)[C@@](C)(O)[C@H](O)[C@@H](C)C(=O)[C@H](C)C[C@@]2(C)O)O[C@H](C)C[C@@H]1N(C)C`, for which the remaining NAD in experiment [1] is 10 nM. The luciferase signal in experiment [2] is 180 AU (active).

Turning to `O=C(CCBr)N1CCN(C(=O)CCBr)CC1`, in experiment [1], the remaining NAD is 10 nM. Besides, the luciferase signal in experiment [2] was 92 AU.

On to `Cn1c([N+](=O)[O-])cnc1COC(N)=O`, for which the remaining NAD in experiment [1] was 10 nM. Also, the luciferase signal in experiment [2] is 108 AU.

As to `COc1ccc(-c2cc(C(F)F)nn2-c2ccc(S(N)(=O)=O)cc2)cc1F`, in experiment [1], the remaining NAD was 10 nM. Further, the luciferase signal in experiment [2] is 44 AU.

Take `Cc1c(N(C)C)c(=O)n(-c2ccccc2)n1C`: in experiment [1], the remaining NAD is 10 nM. For the same compound, in experiment [2], the luciferase signal is 60 AU.

Take `O=C(OCC(O)CO)c1ccccc1Nc1ccnc2cc(Cl)ccc12` (stereo not given): the remaining NAD in experiment [1] is 10 nM. Besides, the luciferase signal in experiment [2] is 176 AU (active).

For the compound `C=CCc1ccc(O)c(OC)c1`, the remaining NAD in experiment [1] was 10 nM. The luciferase signal in experiment [2] is 12 AU.

Take `CC(=O)OCC1=C(C(=O)O)N2C(=O)[C@@H](NC(=O)CSc3ccncc3)[C@H]2SC1`: the remaining NAD in experiment [1] is 10 nM. The luciferase signal in experiment [2] is 32 AU.

Turning to `Nc1nc2c(c(=O)[nH]1)N(C=O)C(CNc1ccc(C(=O)N[C@@H](CCC(=O)O)C(=O)O)cc1)CN2` (stereo not given in full), in experiment [1], the remaining NAD is 10 nM. Moreover, the luciferase signal in experiment [2] is 72 AU.

For `N=C(N)N`, in experiment [1], the remaining NAD is 10 nM. Moreover, the luciferase signal in experiment [2] was 44 AU.

Regarding `Nc1ccc(S(=O)(=O)NC(=O)c2ccccc2)cc1`, in experiment [1], the remaining NAD was 10 nM. For the same compound, the luciferase signal in experiment [2] is 32 AU.

As to `CC(=O)OCC(=O)[C@@]1(O)[C@H](C)C[C@H]2[C@@H]3CCC4=CC(=O)C=C[C@]4(C)[C@@]3(F)[C@@H](O)C[C@@]21C`, in experiment [1], the remaining NAD is 10 nM. In experiment [2], the luciferase signal is 120 AU.

For `COc1ccc(CN(CCN(C)C)c2ncccn2)cc1`, the remaining NAD in experiment [1] was 10 nM. For the same compound, the luciferase signal in experiment [2] is 60 AU.

As for `Nc1cc(-c2ccncc2)c[nH]c1=O`, the remaining NAD in experiment [1] was 10 nM. The luciferase signal in experiment [2] was 104 AU.

With `Nc1ccc(C(=O)O)cc1`, the remaining NAD in experiment [1] was 10 nM. For the same compound, the luciferase signal in experiment [2] is 40 AU.

Turning to `CN(C)CCc1c[nH]c2ccc(CS(=O)(=O)N3CCCC3)cc12`, in experiment [1], the remaining NAD was 10 nM. The luciferase signal in experiment [2] was 52 AU.

As for `CCOc1ccc(Cc2nccc3cc(OCC)c(OCC)cc23)cc1OCC`, the remaining NAD in experiment [1] is 10 nM. Further, the luciferase signal in experiment [2] was 68 AU.

Take `CC(C)(C)CC(C)(C)c1ccc(O)c(Cc2ccc(Cl)cc2Cl)c1`: the remaining NAD in experiment [1] is 10 nM. For the same compound, the luciferase signal in experiment [2] was 52 AU.
